Rows were chosen to be rich in hits. Some 3% of all compounds tested hit in one or more screens of this group.
MITF TRPM1 HTS: activators of MITF-driven TRPM1 promoter reporter, primary screen, cell-based, SK-MEL-5, luciferase, single point. activation, % at 12.5 µM. 0.75% of 300,000 active. SK-MEL-5 TRPM1-promoter luciferase, 24 h; % of positive control, neutral wells = 0. AID 588334, 2011;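 active = mean activation of at least 80% with every replicate also reaching 80%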;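 also: 0% = neutral control wells and 100% = parthenolide positive control wells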
LGR2 inh: inhibitors of bursicon-induced LGR2 CRE-luciferase signal, primary screen, cell-based, HEK293, CRE-luciferase reporter, bursicon stimulation; bursicon-stimulated, 4 h; Drosophila bursicon receptor LGR2 (rickets); 0.35% of 380,000 active; inhibition, % at 9.99 µM;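 active = drop in luminescence signal, shown as inhibition above about 50% in the replicate tests, limit read from the data, passing the limit was not always enough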;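 also: agonist challenge used bursicon conditioned medium at about half maximal strength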
EBV LMP1 NFkB: EBV LMP1-driven NF-kappaB luciferase reporter inhibitors, primary screen, cell-based, luminescence, single point | AID 504558, 2011 | LMP1-induced NF-kappaB luciferase reporter cells | inhibition, % at 12.5 µM | 0.69% of 350,000 active; in the data active = inhibition above about 41%;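 also: 0% = neutral control wells and 100% = reference inhibitor control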
TROY NFkB inh: inhibitors of TROY-driven NF-kB signaling, primary screen, Q293 LMP1-TROYcd cells, NF-kB luciferase, uHTS; Q293 LMP1-TROYcd NF-kB luciferase reporter, 4 h; inhibition, % at 10 µM; 0.98% of 360,000 active; AID 1347056, 2019;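 active = compounds whose plate-normalised and pattern-corrected inhibition of the luciferase reporter signal at the single screening dose is 50% or more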
TWEAK-Fn14 inh: inhibitors of TWEAK-Fn14 signaling, primary screen, luciferase reporter cells, uHTS | TWEAK-stimulated Fn14 reporter cells, luciferase luminescence, 8 h | inhibition, % at 10 µM | 2% of 360,000 active | AID 1159606, 2016; in the data active = inhibition above about 50%
TRPM1 prom inh: inhibitors of MITF-dependent TRPM1 promoter reporter, primary screen, cell-based, SK-MEL-5, single point, luciferase; SK-MEL-5 TRPM1 promoter luciferase, 24 h; inhibition, % at 12.5 µM; 0.83% of 330,000 active; AID 488899, 2010;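 active = mean inhibition across replicates of 60% or more, whatever share of single replicates reaches that level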
Numbers without * were called inactive; . = no result shown.

SMILES | MITF TRPM1 HTS | LGR2 inh | EBV LMP1 NFkB | TROY NFkB inh | TWEAK-Fn14 inh | TRPM1 prom inh
O=C(Nc1ccccc1F)N[C@@H]1CC[C@@H](CCNS(=O)(=O)c2ccccc2)O[C@H]1CO | . | 16 | . | . | . | .
O=C(Nc1nnc(C2CC2)s1)c1ccc(Cl)c(S(=O)(=O)N2CCc3ccccc3C2)c1 | -4 | -8 | 5 | 56* | 50 | -1
NC(=O)c1sc2nccc(Nc3ccccc3)c2c1N | . | . | 65* | -6 | 5 | -19
Cc1cc(C)c(C(=O)/C=C/c2ccc(C(C)C)cc2)c(=O)[nH]1 | -16 | 80* | 26 | 55* | 93* | 15
COc1cccc(NC(=O)NC2CCCCCCC2)c1 | 89* | -51 | -16 | -34 | -27 | -88
Cc1ccc2c(c1)sc1nc(=O)n(-c3cccc(Cl)c3)c(=O)n12 | 103* | . | -69 | -44 | -35 | -99
CC1(C)Nc2ccccc2C(=O)N1c1ccc(Br)cc1 | . | . | -30 | -58 | 19 | -67
C[C@@H]1CN([C@@H](C)CO)C(=O)c2cc(NC(=O)c3ccncc3)ccc2O[C@H]1CN(C)C(=O)Nc1ccc2c(c1)OCO2 | . | -20 | . | . | . | .
C[C@@H]1CN([C@@H](C)CO)C(=O)Cc2cc(NC(=O)Nc3ccc(F)cc3)ccc2O[C@@H]1CN(C)C(=O)Nc1ccccc1 | . | -10 | . | . | . | .
C=C(C)C1Cc2cc3ccc(=O)oc3cc2O1 (stereo not given) | 38 | -46 | -5 | -42 | -7 | -41
c1ccc(-c2noc(-c3ccccc3-c3ccccc3)n2)cc1 | -2 | -1 | 5 | -36 | 7 | 0
O=C(Nc1ccc(N2CCN(C(=O)c3ccccc3)CC2)c(Cl)c1)c1ccco1 | -4 | . | 22 | 35 | 6 | 3
CN(CCc1ccccc1)C(=O)c1ccc(NC(=O)Cc2cccc(NC(=O)C3CCN(C(=O)CCc4ccccc4)CC3)c2)cc1 | -7 | 13 | -15 | 10 | 20 | 8
CCC(=O)N1C[C@H](C)[C@H](OC)CN(C)C(=O)c2cc(NC(=O)NC3CCCC3)ccc2OC[C@@H]1C | . | -2 | . | . | . | .
O=C(NC1CCCCC1)N1CC(=O)N2[C@H](C1)[C@@H](c1ccc(-c3ccccc3)cc1)[C@@H]2CO | . | -14 | . | . | . | .
C[C@H]1CN([C@@H](C)CO)C(=O)c2cccc(NC(=O)c3ccncc3)c2O[C@H]1CN(C)C(=O)NC1CCCCC1 | . | 0 | . | . | . | .
CC(NNC(=S)N1CCN(c2ccccn2)CC1)c1nccc2ccccc12 (stereo not given) | -85 | -7 | 72* | -3 | 10 | 86*
c1ccc(-c2noc(-c3ccc4c(c3)OCO4)n2)cc1 | 3 | 23 | -8 | 13 | 45 | -3
C[C@H](CO)N1C[C@H](C)[C@@H](CN(C)Cc2ccc(C(=O)O)cc2)Oc2ccc(NC(=O)Nc3cccc4ccccc34)cc2CC1=O | . | -11 | . | . | . | .
COc1cc(Cl)c(C)cc1NC(=O)COc1ccc(C)nc1[N+](=O)[O-] | 99* | -58 | -31 | -76 | -56 | -96
CC1CCCCC1NC(=O)COC(=O)CCC(=O)c1cccs1 (stereo not given) | 18 | 7 | 2 | -8 | 5 | -20
O=C(C[C@H]1C[C@H]2c3cc(NC(=O)NC4CCCC4)ccc3O[C@H]2[C@@H](CO)O1)NC1CCCCC1 | . | -2 | . | . | . | .
O=C(NC1CCCCCCC1)c1c(O)c2ccccc2[nH]c1=O | 100* | -75 | -32 | -77 | -18 | -96
COc1ccc(-c2cc3nc(CCl)[nH]c(=O)c3s2)cc1 | -11 | 68* | 49* | -2 | 63* | 11
CCCCCCCC(=O)Nc1ccc(C(=O)N/N=C/c2cccc([N+](=O)[O-])c2)cc1 | -72 | . | -58 | -25 | -59 | 72*
SMILES | MITF TRPM1 HTS | LGR2 inh | EBV LMP1 NFkB | TROY NFkB inh | TWEAK-Fn14 inh | TRPM1 prom inh
CNC(=O)CC1C(=O)N(c2ccc(OC)cc2)C(=S)N1NC(=O)c1cccc(F)c1 (stereo not given) | . | 0 | . | 84* | -7 | .
C=CCNC(=S)NC(=O)c1oc2ccccc2c1C | 31 | -97 | -38 | -25 | -49 | -31
Cc1c(CC(=O)NCCCC(=O)O)c(=O)oc2cc3c(cc12)CCC(C)(C)O3 | -50 | 1 | 11 | 39 | 81* | 51
CCn1cnc2cc(NCc3nc4ccccc4n3Cc3ccccc3)ccc21 | 11 | . | -11 | 80* | 81* | -8
C[C@H](CO)N1C[C@H](C)[C@@H](CN(C)S(=O)(=O)c2cn(C)cn2)Oc2ccc(NS(=O)(=O)c3ccc(Cl)cc3)cc2C1=O | . | -25 | . | . | . | .
COc1ccc(-c2cc3cc4c(cc3cn2)OCO4)cc1 | 22 | 65* | -17 | 17 | 54* | -21
CC1(C)CC(=O)C(C=NCCCO)=C(O)C1 | -4 | . | -3 | -3 | 81* | 3
Cc1nc2sc(-c3ccccc3)cc2c(=O)n1N | -45 | 81* | 62* | 61* | 94* | 45
CC1=NOC(=O)/C1=C/c1ccc(-c2ccc(Cl)cc2)o1 | -99 | . | -9 | 78* | 73* | 99*
CCC(=O)Nc1cc2nn(-c3ccccc3)nc2cc1Cl | 7 | . | -14 | 10 | 52* | -8
CCCOc1ccc(-c2cc3onc(-c4ccccc4)c3c(=O)n2C)cc1 | 42 | -1 | -24 | 81* | 89* | -37
CC(C)CCN(C(=O)Cc1ccc(Cl)c(Cl)c1)c1c(N)n(Cc2ccccc2)c(=O)[nH]c1=O | -79 | 28 | 3 | 8 | -5 | 81*
COc1ccc(S(=O)(=O)Nc2cccc3c2O[C@H](CN(C)CC2CC2)[C@@H](C)CN([C@@H](C)CO)C3=O)cc1 | . | 1 | . | . | . | .
C[C@@H]1CCCCO[C@@H](CN(C)S(C)(=O)=O)[C@@H](C)CN([C@H](C)CO)C(=O)c2cc(NC(=O)Nc3ccc(F)cc3)ccc2O1 | . | -5 | . | . | . | .
Cn1c2ccccc2c(=O)c2cc(C#Cc3cccc(N)c3)ccc21 | 76 | . | 52* | -52 | -117 | -80
Cc1ccc(NC(=S)Nc2ccc(C(C)C)cc2)cc1S(=O)(=O)N1CCCCCC1 | -30 | . | 13 | 17 | 67* | 31
C[C@H](CO)N1C[C@H](C)[C@@H](CN(C)S(=O)(=O)c2cccs2)OCCCC[C@H](C)Oc2ccc(NC(=O)Nc3ccc4c(c3)OCO4)cc2C1=O | . | 4 | . | . | . | .
C[C@H](CO)N1C[C@H](C)[C@@H](CN(C)CC2CC2)Oc2c(NC(=O)C3CCOCC3)cccc2C1=O | . | -5 | . | . | . | .
CC1CCCN(C(=O)CNC(=O)c2sc3ccccc3c2Cl)C1 (stereo not given) | 126* | -90 | -39 | -78 | -5 | -121
O=C(CN1c2ccccc2Sc2ccccc21)NNC(=S)Nc1ccc(Cl)cc1Cl | 3 | . | 3 | 52* | -7 | -3

High-throughput results from PubChem.
